Shown are actives, neighbours in structure and some others; about 9.4% of the full set was active somewhere.
Pf growth 96h – Primary qHTS for delayed death inhibitors of the malarial parasite plastid, 96 hour incubation; P. falciparum luciferase reporter growth, 96 h; AID 504834, 2011; Potency, µM (titrated, usually from 28.7 µM), usual class: inhibitors; hit rate 6.9% among 320,000
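Plates of compound plus infected erythrocytes (2% hematocrit, 0.05% parasitemia final) incubate 96 hours, 37 C, 5% CO2. Detection reagent added; reduced luminescence from the parasites' luciferase reporter flags inhibition.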
Pf growth 48h – Primary qHTS for delayed death inhibitors of the malarial parasite plastid, 48 hour incubation | P. falciparum luciferase growth in erythrocytes, 48 h | Potency, µM (titrated, usually from 28.7 µM), most hits filed as inhibitors | hit rate 5.9% among 310,000
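Luminescence readout; reporter = integrated firefly luciferase in P. falciparum. RBC culture at 2% hematocrit, 0.1% parasitemia final, 37 C/5% CO2; decreased signal taken as growth inhibition.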
SARS PLpro yeast – qHTS of Yeast-based Assay for SARS-CoV PLP | Potency, µM (titrated, usually from 32.9 µM), usual class: activators | S. cerevisiae expressing SARS-CoV PLpro, growth rescue | hit rate 0.19% among 330,000; calls by dose curve; also: nearly all actives have a fitted effect of over 55% in size
AMA1-RON2 inh – qHTS for Inhibitors of AMA1-RON; Towards Development of Antimalarial Drug Lead: Primary Screen | hit rate 0.2% among 360,000 | AlphaScreen AMA1-biotinylated RON2 peptide binding | AID 720542, 2013 | Potency, µM (top dose mostly 58.2 µM), usual class: inhibitors; also: nearly all actives have a fitted effect of over 45% in size
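AMA1 (3D7) with his tag at 25 nM final met compounds first, then biotinylated RON2 peptide at 25 nM; detection used donor plus acceptor beads, 10 µg/mL apiece, read by AlphaScreen after 30 min at room temperature.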
Of the large screens only hits and unclear results are named; the others gave an inactive call. Unless noted, calls follow the shape of the dose curve; as a rule, active = well fitted curve in the direction sought with a large enough effect; inconclusive = small, poorly fitted or top-dose-only effect, or another doubt; inactive = no such curve, though single readings can be large; an effect the other way counts as inactive or inconclusive.

COc1cccc(CN2CCC(C(=O)N3CCN(Cc4ccc5c(c4)OCO5)CC3)CC2)c1	none
COc1ccc(N(C)S(=O)(=O)c2cccc(C(=O)Nc3nnc(C4CC4)s3)c2)cc1	Pf growth 96h inconclusive, Pf growth 48h inconclusive
Cc1ccc(C)c(NC(=O)c2cc(-c3cc(C)ccc3O)n[nH]2)c1	Pf growth 96h inconclusive
COc1ccc(S(N)(=O)=O)cc1C(=O)OCCCC(=O)c1ccccc1	Pf growth 96h 15µM, Pf growth 48h inconclusive
CCCCCCCOC1(c2ccccc2)OC(=O)c2ccccc21 (configuration not stated)	Pf growth 96h 6.6µM, Pf growth 48h inconclusive
c1ccc2c(N3CCCCCC3)nc(-c3ccncc3)nc2c1	Pf growth 48h inconclusive
Nc1ccn([C@@H]2O[C@H](CO)[C@@H](O)[C@@H]2O)c(=O)n1	none
CN(CC(=O)Nc1ccc(Cl)c(C(F)(F)F)c1)C(=O)c1cc(-c2ccncc2)nc2ccccc12	Pf growth 96h inconclusive, Pf growth 48h 13.1µM
CC(=O)Nc1cccc(Oc2nc(-c3ccccn3)nc3ccccc23)c1	Pf growth 96h inconclusive, Pf growth 48h inconclusive
Cc1nnc(N/N=C/c2ccccc2C(F)(F)F)n1N	none
CC(C)(C)c1ccc(C(=O)OCC(=O)NC2CC2)cc1	Pf growth 96h inconclusive, Pf growth 48h 9.28µM
Cc1ccc(S(=O)(=O)Nc2ccc(N3CCOCC3)cc2)cc1	none (no result: Pf growth 48h)
CC(Nc1cc(N2CCN(S(C)(=O)=O)CC2)ccc1[N+](=O)[O-])c1ccccc1 (configuration not stated)	Pf growth 48h inconclusive
CCCNC(=O)c1cc(-c2ccc(OC)cc2)n(CCCOC)c1C	Pf growth 48h 2.1µM, SARS PLpro yeast inconclusive
CC(=O)c1c(N2CCN(CCO)CC2)nc(=S)n(-c2ccccc2)c1C	none
CC(C)(C)C(=O)c1cn(CC(=O)O)c2ccccc12	none
COC(=O)[C@@]12CCCN1[C@H](c1ccc(SC3CCCCC3)cc1)[C@H]1C(=O)N(C)C(=O)[C@H]12	Pf growth 96h inconclusive, Pf growth 48h 10µM
O=C(Nc1cccc(-n2cccn2)c1)C1CCCN(Cc2ccc(C#CCCO)cc2)C1 (configuration not stated)	Pf growth 48h 10.4µM
O=C(NCCCN1CCCC1=O)c1ccc2c(c1)OCO2	Pf growth 96h inconclusive
CC(Nc1cc(N2CCCC2)ccc1[N+](=O)[O-])c1ccccc1 (configuration not stated)	Pf growth 96h inconclusive, Pf growth 48h 13.1µM
CN1/C(=C\C(=O)C[n+]2cccc(Br)c2)C(C)(C)c2ccccc21	Pf growth 96h 15µM, Pf growth 48h 2.3µM
CCNC(=S)NCc1ccc(OC)c(OC)c1	Pf growth 96h 5.2µM
Cc1ccccc1Oc1nc(-c2ccccn2)nc2ccccc12	Pf growth 96h 0.93µM, Pf growth 48h 1.9µM
CN(Cc1ccc(C(C)(C)C)cc1)C(=O)Cc1ccc(S(=O)(=O)N2CCOCC2)s1	Pf growth 96h 13.1µM, Pf growth 48h 9.28µM (no result: SARS PLpro yeast)
CCOc1cc(N2CCOCC2)c(OCC)cc1NC(=O)Cc1ccc(OC)c(OC)c1	Pf growth 48h 9.3µM
CC(C)(C)C(=O)N1CCN(c2ccc([N+](=O)[O-])cc2Cl)CC1	none (no result: Pf growth 96h, Pf growth 48h, SARS PLpro yeast)
CCOC(=O)c1nnn(-c2nonc2-n2cccc2)c1C	Pf growth 96h inconclusive, Pf growth 48h inconclusive
CCN(CC)CCC#CC(O)(c1ccccc1)c1ccccc1	Pf growth 96h 9.3µM
Cc1ccc(Oc2cc(C#N)c(C#N)cc2-n2nnc3ccccc32)cc1C	none (no result: Pf growth 96h)
O=S(=O)(c1ccc2nc(Nc3ccccc3)ccc2c1)N1CCCCC1	Pf growth 96h inconclusive, Pf growth 48h 10µM
Cc1cccc(NC(=S)N/N=C(\c2ccccc2)C(C)C)c1	Pf growth 48h inconclusive
CCOc1cc(N2CCOCC2)c(OCC)cc1NCC(=O)N1CCN(Cc2ccccc2)CC1	Pf growth 96h 5.9µM, Pf growth 48h inconclusive, AMA1-RON2 inh inconclusive
COc1ccc(-n2c(-c3ccc(Cl)cc3)c[n+]3c2CCCCC3)cc1	Pf growth 96h 0.465µM, Pf growth 48h 1.04µM
CC(C)(C)OC(=O)CNC(=O)c1[nH]cnc1C(=O)NCC(=O)OCc1ccccc1	none
Nc1nc2ncccc2cc1C(=O)NC1CCCCC1	none (no result: Pf growth 96h, Pf growth 48h, SARS PLpro yeast)
CCn1c(SCC(=O)Nc2ccccc2)nnc1-c1ccc(S(=O)(=O)N2CCOCC2)cc1	Pf growth 96h inconclusive, Pf growth 48h 5.2µM
CCOc1ccc(OCc2ccc(C(=O)OCc3ccccn3)o2)cc1	Pf growth 96h 10.4µM
O=C(CNC(=O)c1ccc(N2C(=O)c3ccccc3C2=O)cc1)OCC(=O)c1ccccc1	none
Cc1ccc(C(=O)O/N=C\c2ccc(N3CCOCC3)c([N+](=O)[O-])c2)cc1	none
COc1ccc(C(=O)N2CCSC2=S)cc1OC	none
O=C(NC1CCCc2ccccc21)C1CCC(CNS(=O)(=O)c2cccc3nsnc23)CC1 (configuration not stated)	Pf growth 96h 3.7µM (no result: Pf growth 48h)
Cc1ccc(-n2ncc3c(=O)n(-c4cccc(C)c4)c(=O)[nH]c32)cc1	none (no result: Pf growth 96h, Pf growth 48h, SARS PLpro yeast)
COc1cc(O)c(C(CCN2CCCC(C)C2)c2ccc3c(c2)OCO3)c(OC)c1 (configuration not stated)	Pf growth 96h 0.59µM, Pf growth 48h 0.66µM
COc1ccc(C(=O)N/N=C/c2ccc(OC(=O)c3cccc4ccccc34)c([N+](=O)[O-])c2)cc1	Pf growth 96h 9.3µM
CCN(CC)C(=O)CSc1nc2ccccc2c(=O)n1CC1CCCCC1	Pf growth 96h inconclusive, Pf growth 48h 4.15µM
c1ccc(Sc2ncnc3c2oc2ccccc23)cc1	none
N#Cc1cc2ccccc2nc1SCC(=O)Nc1ccc(S(=O)(=O)N2CCCC2)cc1	Pf growth 96h inconclusive, Pf growth 48h 9.3µM
O=C(CCS(=O)CCC(=O)NCc1ccccc1)NCc1ccccc1	none
CCCn1nc(C(=O)N2CCN(S(=O)(=O)c3ccc(C)c(C)c3)CC2)c2ccccc2c1=O	Pf growth 96h inconclusive, Pf growth 48h 11.7µM

High-throughput results from PubChem BioAssay.
